NPC1 prom act: activators of NPC1 promoter. AID 485313. Huh7 NPC1 promoter luciferase reporter, 24 h. Potency, µM (highest dose often 9.22 µM), inactives show at the highest dose activation, usual class: activators. 2.4% of 320,000 active; further: % of control where 0% means no effect; nearly all actives have a fitted effect of over 60% in size
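Luciferase expression driven by the NPC1 promoter was measured in stably transfected Huh7 cells after a 24 h compound incubation, using a luciferase reagent and a luminescence read.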
Rab9 promoter act: activators of Rab9 promoter | Huh7 Rab9 promoter-luciferase reporter, luminescence, 24 h | Potency, µM (top dose mostly 9.22 µM), inactives show top-dose activation, negative = inhibition, actives largely listed as activators | 2.8% of 320,000 active | AID 485297; further: % of control where 0% means no effect; nearly all actives have a fitted effect of over 60% in size
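Measured in stably transfected Huh7 cells bearing a Rab9 promoter–luciferase construct: 24 h compound treatment at 37 °C, followed by luminescence detection.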
KinaseGlo FLuc: blocks Kinase-Glo luciferase, a counter-screen artifact | 0.28% of 200,000 active | AID 1379 | Q27757 | Kinase-Glo luciferase, ATP luminescence, 8 min | Potency, µM (doses to about 38.3 µM), for the others: top-dose activity change, negative = inhibition, actives largely listed as inhibitors; further: on the % scale 0 is the no-effect control and ±100 the full control effect; nearly all actives have a fitted effect of over 60% in size
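Recombinant Kinase-Glo luciferase, 10 uM ATP (linear range), luciferin; imidazole pH 7.2 / KCl / MgCl2 / Tween / BSA buffer; 8 min RT; luminescence.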
SMN2 splice enh: enhancers of SMN2 splice variant expression; 2.8% of 210,000 active; Potency, µM (titrated, usually from 46.1 µM), for inactives: at the top dose activity change, positive = activation, usual class: activators; HEK293 SMN2-luciferase splicing reporter, luminescence, 30-36 h; further: % of control where 0% means no effect; nearly all actives have a fitted effect of over 55% in size
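HEK293 cells carry an SMN2 minigene-luciferase reporter in which exon 7 inclusion puts luciferase in frame. Cells were seeded at 2000 cells/well, attached for 10-12 hours, then exposed to compounds for 30-36 hours at 37C before ONE-Glo luminescence.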
FLuc counter: firefly luciferase modulation, counter-screen for miR-21 project | P08659 | purified FLuc, Km substrates, luminescence inhibition | Potency, µM (highest dose often 57.5 µM), for inactives: top-dose activity change, negative = inhibition, most hits filed as inhibitors | 6.9% of 360,000 active;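 further: plate controls were vehicle for no effect and reference inhibitor for full effect; nearly all actives have a fitted effect of over 55% in size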
Target sequence (P08659 whole entry, looked up): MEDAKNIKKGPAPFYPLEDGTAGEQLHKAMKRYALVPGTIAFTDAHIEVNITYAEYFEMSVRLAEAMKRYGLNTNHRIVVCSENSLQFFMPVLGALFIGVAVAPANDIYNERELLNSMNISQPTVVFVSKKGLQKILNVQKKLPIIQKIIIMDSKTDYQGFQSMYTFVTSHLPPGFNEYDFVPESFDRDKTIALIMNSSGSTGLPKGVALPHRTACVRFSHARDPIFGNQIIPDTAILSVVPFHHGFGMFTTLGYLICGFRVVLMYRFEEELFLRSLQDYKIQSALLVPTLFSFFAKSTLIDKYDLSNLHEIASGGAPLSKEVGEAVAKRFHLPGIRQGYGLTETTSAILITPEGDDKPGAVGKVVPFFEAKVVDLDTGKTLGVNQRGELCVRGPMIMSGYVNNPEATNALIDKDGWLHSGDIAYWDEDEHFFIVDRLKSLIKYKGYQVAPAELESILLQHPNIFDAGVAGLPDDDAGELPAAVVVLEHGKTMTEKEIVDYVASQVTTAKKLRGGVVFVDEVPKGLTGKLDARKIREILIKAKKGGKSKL
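Purified P. pyralis luciferase, 10 nM final, with Km-level 10 uM D-luciferin and 10 uM ATP in 50 mM Tris acetate pH 7.5, 10 mM Mg acetate, 0.01% Tween-20, 0.05% BSA; 6-point qHTS titration about 60 µM downward; luminescence read.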
ELG1 genotoxic: inducers of genotoxicity in HEK293T ELG1-luciferase cells; Potency, µM (doses to about 46 µM), for the others: at the highest dose activity change, positive = activation, usual class: activators; HEK293T ELG1-luciferase reporter, luminescence, 16 h; 1.3% of 330,000 active; further: % of control where 0% means no effect; nearly all actives have a fitted effect of over 60% in size
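Genotoxicity was scored as increased ELG1-luciferase reporter signal, measured by ONE-Glo luminescence (30 min, room temperature). Compound or vehicle exposure of the HEK293T reporter cells lasted 16 hr at 37°C.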
The depositor's hits bear a star; ? = inconclusive; nt = not tested or not shown; [ ] = remark or other dose. Compounds with a hit are over-represented: about 7.3% of the library has one in this group of screens. The call rests on the fitted dose curve; in most records, active means well fitted curve in the direction sought with a large enough effect; inconclusive means small, poorly fitted or top-dose-only effect, or another doubt; inactive means no such curve, though single readings can be large; an effect the other way counts as inactive or inconclusive. Potency means the concentration at half of the fitted maximal effect.

SMILES | NPC1 prom act | Rab9 promoter act | KinaseGlo FLuc | SMN2 splice enh | FLuc counter | ELG1 genotoxic
O=C(Nc1cccc(O)c1)c1ccc(C(F)(F)F)cc1 | ? | ? | -13% | nt | 12µM* | 18%
CN(C)C1C(=O)C(C(N)=O)=C(O)[C@@]2(O)C(=O)C3=C(O)c4c(O)ccc(Cl)c4[C@@H](O)C3C[C@@H]12 (some centres not stated) | nt | nt | -3% | -16% | nt | nt
Cn1c2ccccc2c2ncn(CCCN3CCOCC3)c(=O)c21 | -4% | 3% | -2% | ? | -1% | 15%
COc1cccc(NC(=O)c2oc3ccccc3c2NC(C)=O)c1 | ? | 3.5µM* | -7% | ? | ? | ?
COC(=O)c1sccc1NC(=O)Nc1ccc(Cl)c(Cl)c1 | -2% | -3% | -23% | 13µM* | ? | 18%
O=C(Nc1ccccn1)c1ccc(Br)s1 | 1.8µM* | 4µM* | nt | nt | 11µM* | ?
Cc1ccc(/C=C/C2=NN(C)C(=O)CC2)cc1 | 3.5µM* | 0.89µM* | ? | 11µM* | 6.7µM* | ?
CCN(CC)S(=O)(=O)c1ccc2nc(NC(=O)c3cccs3)sc2c1 | 23% | ? | 2% | ? | 15µM* | ?
CCN(CC)c1ccc2cc(-c3nnc(-c4ccncc4)o3)c(=O)oc2c1 | ? | ? | 0% | 11µM* | ? | ?
Cc1ccc(NC(=O)CN2C(=O)CCc3cc(S(=O)(=O)N4CCOCC4)ccc32)cc1F | nt | nt | nt | nt | -4% | nt
COc1ccc(S(=O)(=O)NCCc2sc3nc(-c4ccc(C)cc4)nn3c2C)cc1C | nt | nt | nt | nt | -15% | nt
CSc1nsc(NC(=O)OCc2ccc(Cl)cc2)n1 | 2% | 0% | nt | nt | 24µM* | -2%
COc1ccc(OC)c(CCNC(=O)c2cnn(-c3ccccc3)c2-n2cccc2)c1 | nt | nt | nt | -36% | -15% | nt
CCNC(=O)COc1ccc(F)cc1C(=O)c1cnn(-c2ccccc2)c1 | 1% | 2% | nt | nt | 0% | 6%
Cc1ccc(-c2cc(C(=O)N3CCCC(C(F)(F)F)C3)c3ccccc3n2)o1 (configuration not stated) | 3% | 9% | nt | nt | 12µM* | -2%
COC(=O)c1ccccc1NC(=O)CSc1nnc(-c2ccc(C)cc2)o1 | ? | ? | 1% | -51% | ? | ?
CN(C)/C=N/c1ncc(C(=O)c2ccc(Cl)cc2)s1 | 28% | 6% | 1% | 10% | ? | 16µM*
CCOC(=O)c1csc(NC(=O)c2cccs2)n1 | 2.2µM* | 2.2µM* | nt | nt | 13µM* | ?
CC(=O)Nc1cccc(-n2nnc(SCC(=O)c3ccccc3)n2)c1 | 2.8µM* | 3.2µM* | nt | nt | 17µM* | ?
COc1cc(Cl)c(C)cc1NC(=O)CC1Oc2ccccc2NC1=O (configuration not stated) | nt | nt | nt | -1% | -7% | nt
Cc1cc2nc(C3CCCN(C(=S)Nc4ccccc4)C3)[nH]c2cc1C (configuration not stated) | -1% | -3% | -3% | 2% | ? | 4%
CCOC(=O)N/N=C/C(Cl)=C/c1ccccc1 | ? | ? | -2% | ? | 17µM* | ?
COc1ccc(NC(=O)c2c(N)c(C(=O)c3ccc(OC)cc3)n3ccccc23)cc1 | nt | nt | nt | 4% | -5% | nt
CCOC(=O)c1cc(OC(=O)c2ccc(C)cc2)n(-c2ccccc2)n1 | nt | nt | nt | 12% | 0% | nt
C[C@@H](C1[C@@H](O)CC2C3C=CC4C[C@@H](O)CC[C@]4(C)[C@H]3CC[C@@]21C)[C@@H]1CCCCN1 (some centres not stated) | nt | nt | -2% | 10% | nt | nt
O=C(Nc1ccc2oc(-c3ccccc3F)nc2c1)c1ccccc1F | 2.2µM* | 3.5µM* | nt | nt | 4.8µM* | 16%
CC(=O)Nc1ccc(N2CCCCC2)cc1 | 13% | 10% | 0% | -10% | -14% | 7%
Cc1ccccc1C(=O)Oc1cc(-c2ccc3c(c2)OCO3)cc(=O)c2c(C)oc(C)c12 | nt | nt | nt | -5% | -24% | nt
